# Assay outcomes (PubChem BioAssay)
# D3 ag = qHTS of D3 Dopamine Receptor Agonist: qHTS; D(3) dopamine receptor (Homo sapiens), P35462; D3R DiscoveRx beta-arrestin cells, luminescence, 90 min; max activation, %; hit rate 0.58% among 410,000; in the data active = max activation above about 30%; note: 0% is about no effect
#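 Agonist-mode cell screen: cells plated at 1500/well and incubated overnight at 37 °C, then exposed to library compounds for 90 min at 37 °C. Detection reagent was added for 30–60 min at room temperature, and luminescence was read.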
# LDHA inh = qHTS assay for inhibitors of human lactate dehydrogenase; L-lactate dehydrogenase A chain (Homo sapiens), P00338; purified LDHA, NADH/diaphorase-resazurin fluorescence; hits give low values; activity change, % (values are at about 110 or 230 µM); hit rate 0.15% among 480,000; in the data active = activity change below about -30%; inconclusive = mostly about -25% to -30%;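 note: plate controls were DMSO wells for no effect and wells without enzyme for full effect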
#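 Human LDH5 at 2 nM final in Tris HCl pH 7.4 with 0.06 mM NADH and 0.2 mM pyruvate, reacted 5 minutes at room temperature. Remaining NADH coupled via diaphorase/resazurin; resorufin fluorescence read at 0 and 20 minutes, normalized to enzyme-free and DMSO wells.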
# PI5P4K alpha inh = qHTS for Inhibitors of phosphatidylinositol 5-phosphate 4-kinase (PI5P4K); hit rate 1.2% among 330,000; PI5P4Kalpha enzyme, ADP-Glo luminescence, 60 min; hits give low values; AID 652105, 2013; max response, %; active = max response of -50% or lower; inconclusive = between -30% and -50%; inactive = -30% or higher; note: value at the top dose of about 77 µM; % is set by controls: 0 for no effect and ±100 for the full control effect
# Target sequence (P48426 whole entry, looked up): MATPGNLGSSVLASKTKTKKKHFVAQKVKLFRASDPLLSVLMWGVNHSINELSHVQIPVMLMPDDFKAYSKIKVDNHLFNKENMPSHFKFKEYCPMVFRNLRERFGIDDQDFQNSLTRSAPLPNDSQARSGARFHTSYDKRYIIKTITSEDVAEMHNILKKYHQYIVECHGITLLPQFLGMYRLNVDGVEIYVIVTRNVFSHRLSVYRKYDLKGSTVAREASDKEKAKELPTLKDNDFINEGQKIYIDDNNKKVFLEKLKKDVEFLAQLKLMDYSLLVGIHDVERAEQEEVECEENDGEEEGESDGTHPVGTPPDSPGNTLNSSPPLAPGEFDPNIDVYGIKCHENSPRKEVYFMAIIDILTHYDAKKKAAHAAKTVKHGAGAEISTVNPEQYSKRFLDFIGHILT
#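 ADP-Glo luminescence end-point after a 60 min room-temperature kinase reaction. PI5P4Kalpha and substrate in HEPES pH 7.4 buffer with EGTA, 0.1% CHAPS and 5% DMSO; ATP at 5 microM final.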
# PI4K2A block = qHTS for small molecular inhibitors of PI4K2A | purified PI4K2A, ADP-Glo luminescence, 1 h; hits give low values | activity change, negative = inhibition, % at 76.9 µM | hit rate 0.13% among 420,000; in the data active = activity change below about -50%; inconclusive = mostly about -30% to -49%;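 note: -100% = wells without enzyme as full effect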
#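 ADP-Glo luminescence measured ADP generated by PI4K2A enzyme (4 ug/mL before mixing) with 1.2 mM PI substrate (pre-mix) and 300 microM ATP (pre-mix). Tris pH7.5 buffer with MgCl2, Triton X-100; 1 h reaction at ambient temperature.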
# DRD3 antagonist = qHTS of D3 Dopamine Receptor Antagonist: qHTS. D(3) dopamine receptor (Homo sapiens), P35462. D3R cells, DiscoveRx beta-arrestin luminescence, antagonist mode; hits give low values. max response, negative = inhibition, %. hit rate 2.5% among 360,000. AID 652054, 2013; in the data active = max response below about -50%; inconclusive = no clear call, values can overlap the other calls; note: % is set by controls: 0 for no effect and ±100 for the full control effect
#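 Cells expressing the human receptor were seeded at 1500 cells/well, incubated overnight at 37 degrees C in 5% CO2, then exposed to library compounds with dopamine controls for 90 minutes at 37 degrees C before luminescent detection.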
# * = called active by the depositor; ? = inconclusive; . = no result shown; + = active, no number. Sampled rows, rich in hits. Any-hit rate of the full collection: about 3.3%.
SMILES,D3 ag,LDHA inh,PI5P4K alpha inh,PI4K2A block,DRD3 antagonist
COCCOc1ccc2c(C)cc(=O)oc2c1,.,4,.,.,.
CN1CCN(C(=O)c2ccc(-c3ccc(F)c(F)c3)c3ccoc23)CC1,-11,-4,-8,-7,-59*
CC1(C)Cc2c(c(N3CCOCC3)nc3sc4c(NCCc5ccccc5)nnnc4c23)CS1,.,11,.,.,.
O=C(CCCN1CCOC(c2ccccc2)C1)c1ccc(F)cc1 (stereo not given),-26,-5,3,3,-86*
Cc1nnc(N2C(=O)C(O)=C(C(=O)c3ccco3)C2c2ccc(F)cc2)s1 (stereo not given),3,3,2,-7,-13
O=S(=O)(N(Cc1ccccc1)[C@@H](CO)Cc1ccccc1)N(Cc1ccccc1)[C@@H](CO)Cc1ccccc1,84*,1,4,1,75
COc1ccc(Cl)cc1N1CC(c2nc3ccccc3n2C(C)C)CC1=O (stereo not given),.,-8,.,.,.
CC(NC(=O)C1CCCc2ccccc21)c1cccc(F)c1 (stereo not given),.,0,.,.,.
CCS(=O)(=O)N1CCN(c2ccccc2F)CC1,0,-1,-10,0,9
O=C(NN=Cc1ccccc1OC(F)F)c1ccc(NS(=O)(=O)c2cccs2)cc1,7,-2,-63*,-2,7
COc1ccc2cc3cc(C(=O)NCCCN4CCC(C)CC4)oc3nc2c1,-15,1,5,0,-58*
Cc1ccc(C(C2=C(O)CC(C)(C)CC2=O)C2C(=O)CC(C)(C)CC2=O)s1 (stereo not given),3,-3,?,?,20
COC(=O)C1=C(C)N(CCCC(=O)O)C(=O)NC1c1ccccc1OS(=O)(=O)c1ccccc1[N+](=O)[O-] (stereo not given),9,-18,-84*,1,-9
CCC1(CC)NC(=O)N(CC(=O)Nc2sc3c(c2C(N)=O)CCC3)C1=O,-2,2,-70*,?,-5
O=C(/C=C/c1ccco1)Nc1nc(-c2ccccc2)cs1,5,-11,-5,1,-2
CSc1nsc(SCC(=O)Nc2ccc(F)cc2)n1,0,-7,5,0,-10
CC1CCCCC1NC(=O)COc1ccc(-n2cnnn2)cc1 (stereo not given),9,3,4,-9,27
C#CCOc1c(/C=C\c2nc(O)c([N+](=O)[O-])c(=O)[nH]2)cc(Br)cc1OC,-4,-13,-68*,-17,?
COCCn1c(=O)c2c(nc(-n3nc(C)cc3C)n2CCC(C)C)n(C)c1=O,.,-9,.,.,.
CCOc1ccc(-n2c(SCC(=O)Nc3ccc(S(=O)(=O)Nc4nccs4)cc3)nnc2-c2ccco2)cc1,.,.,.,-6,.
O=C(Nc1ccc2nc3n(c(=O)c2c1)CCCCC3)c1cc([N+](=O)[O-])ccc1F,-9,0,1,1,-19
COc1ccc(-c2onc3ccc(C(=O)/C=C/N(C)C)cc23)cc1,-9,7,-78*,-13,4
CCOc1ccccc1C(=O)N[C@H](C(=O)O)C(C)C,.,1,.,.,.
COc1ccc(C(CNC(=O)C(C)Oc2ccc(Br)cc2)N2CCCCC2)cc1 (stereo not given),-18,-1,-1,-1,-92*
COc1ccc([C@H]2CC(=O)C=C(c3cccc4c3Oc3ccccc3S4)C2)cc1OC,75*,0,5,4,145
SMILES,D3 ag,LDHA inh,PI5P4K alpha inh,PI4K2A block,DRD3 antagonist
Cc1ccc(OCCN2C(=O)c3ccccc3C2=O)c([N+](=O)[O-])c1,-17,-6,-8,0,-69*
O=C(OC12CC3CC(CC(C3)C1)C2)c1ccc(Br)c([N+](=O)[O-])c1,.,1,.,.,.
COc1ccc(C(CNC(=O)Cc2ccccc2)N2CCCCC2)cc1 (stereo not given),-34,-5,2,0,-19
Oc1cccc(-c2nnc(-c3cccc(O)c3)nn2)c1,-11,6,-27,-66*,-17
CN(C)CCCNC(=O)C(=O)Nc1ccc2cc[nH]c2c1,.,-2,.,.,.
COc1ccc2oc(C(=O)N3CCN(C/C=C/c4ccccc4)CC3)c(C)c2c1,30*,-1,-1,4,0
CC(CCc1ccccc1)N1CCN(Cc2ccccc2)CC1 (stereo not given),-12,-31*,4,0,-87*
Oc1c(Br)cc(/C=N/Nc2nncc3ccccc23)cc1Br,4,-4,-62*,3,-12
CCC(C)N(C(=S)Nc1cccc(Cl)c1)C1CCN(C(C)=O)CC1 (stereo not given),.,10,.,.,.
COc1cc(C)c(S(=O)(=O)N2CCOCC2)cc1C(C)C,3,2,.,1,-88*
CC1CC1C(=O)OCC(=O)NC(=O)c1ccc(C(C)(C)C)cc1 (stereo not given),39*,-4,1,14,19
CN1CCN(C(c2ccc(F)cc2)c2ccc3cccnc3c2O)CC1 (stereo not given),-2,-2,-7,1,-27
CCC(C)Sc1ccc(-c2nc3ccc(Cl)cn3c2NCc2ccccc2)cc1 (stereo not given),0,1,0,1,2
COc1ccc([C@H]2CC(=O)C=C(c3ccc(OC)c(OC)c3)C2)cc1,5,7,-2,-2,32
CN(c1ccccc1)S(=O)(=O)c1cccc(NC(=O)COC(=O)c2cc(=O)c3ccccc3o2)c1,.,3,.,.,.
COc1ccc2c(c1)CC(C(=O)Nc1cc(Cl)ccc1C)CO2 (stereo not given),68*,-7,.,-3,.
COC1=C/C(=C/c2c(N)n3cc(C)sc3nc2=O)C=CC1=O,2,7,-81*,2,-3
O=C(O)COc1ccc2occ(C(=O)c3ccccc3)c2c1,-2,-6,?,-5,?
N#Cc1cccc(S(=O)(=O)NCC(=O)O)c1,.,0,.,.,.
Cc1ccc(-c2nc(CCN3C(=O)c4ccccc4C3=O)cs2)cc1,1,-3,.,0,27
O=C(/C=C/c1ccco1)Nc1nc(-c2ccccn2)cs1,-1,3,-93*,?,-5
CCN(CC)C(=O)Cn1cc(S(=O)(=O)CC(=O)Nc2ccc(F)cc2)c2ccccc21,6,1,2,-2,0
CN(Cc1ccc(C(F)(F)F)cc1)C(=O)NCc1ccco1,.,6,.,.,.
CCOC(=O)Cn1nc2oc(=O)c(CCN3CCN(c4ccccc4OC)CC3)c(C)c2c1C,-7,-11,1,0,-108*
NCCC12CC3CC(C1)CC(CCN)(C3)C2,.,6,.,.,.
